# Compounds without any hit were thinned out: in the full panel of roughly 83,000, 20% have a hit.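 In brief: 96-well plates, 48 h treatment, single concentration, percent growth endpoint.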 Unmarked numbers belong to inactive results. Active and inactive are the calls of the source. How the source made its calls: active means growth percent below 10; inactive means the rest.
# Assays:
# Experiment in all cases: NCI-60 one-dose screen, 48 h (100 = growth as untreated, 0 = no growth, -100 = all killed)
# Conditions in all cases: 10 µM unless noted
# [1] = test system: HCT-15 colon
# [2] = test system: HT29 colon
# [3] = test system: SNB-75 CNS
# [4] = test system: SNB-19 CNS
# [5] = test system: U251 CNS
# [6] = test system: PC-3 prostate
# [7] = test system: SK-MEL-5 melanoma
# [8] = test system: UACC-62 melanoma
# [9] = test system: LOX IMVI melanoma
# [10] = test system: SK-MEL-28 melanoma
# [11] = test system: SK-MEL-2 melanoma
# [12] = test system: EKVX NSCLC
# [13] = test system: SN12C renal
# [14] = test system: UO-31 renal
# [15] = test system: TK-10 renal
# [16] = test system: ACHN renal
# [17] = test system: CAKI-1 renal
# [18] = test system: CCRF-CEM leukemia
# [19] = test system: MOLT-4 leukemia
Compound,growth [1],growth [2],growth [3],growth [4],growth [5],growth [6],growth [7],growth [8],growth [9],growth [10],growth [11],growth [12],growth [13],growth [14],growth [15],growth [16],growth [17],growth [18],growth [19]
CCc1c(Cl)nc(N)nc1Nc1ccc(C)c(C)c1,55.7%,102%,93.5%,96.2%,88.1%,95.8%,92.9%,92.8%,85.7%,103%,99.3%,89.2%,99.9%,90.8%,103%,99.7%,86.5%,100%,94.4%
N/C(=N\C(N)=N\c1nc2ccccc2s1)c1cnccn1,11.6%,24.1%,35.8%,37.4%,35.1%,31.1%,-48.5% (active),-20.8% (active),15.1%,21.6%,3% (active),48%,36.7%,-12.9% (active),37.9%,26.2%,15.5%,14.6%,8.63% (active)
CNC(=O)c1cccc(Cn2nc(C)c(NC(=O)c3ccc(COc4ccc(C(F)(F)F)cc4C)cc3)c2C)c1,55%,44.4%,82.2%,46.8%,44.4%,40.1%,-16.8% (active),57%,58%,63.9%,48.9%,34%,56.6%,47.3%,55.5%,47.2%,47%,54.4%,18%
Cc1cc2nc3c4ccc(Br)cc4n(CCN(C)C)c3nc2cc1C,1.66% (active),5.01% (active),16.7%,23.5%,15.1%,12.8%,4.17% (active),13.1%,-52.6% (active),42.4%,8.78% (active),22.7%,16.7%,-30.3% (active),22.2%,-7.69% (active),0.198% (active),12.7%,3.31% (active)
C=C(C)[C@@H]1CC[C@]2(C(=O)N3CCN(C)CC3)CC[C@]3(C)[C@H](CC[C@@H]4[C@@]5(C)C/C(=C/c6cccnc6)C(=O)C(C)(C)[C@@H]5CC[C@]43C)[C@@H]12,44.5%,20.9%,79.7%,68.7%,52.3%,18.6%,68.6%,81.4%,78.7%,83.1%,82.8%,83.8%,57.6%,57.2%,101%,71.7%,79.8%,28.9%,14.9%
O=C(Nc1ccc(-c2ccc3c(c2)NC(=O)/C3=C\c2ccc[nH]2)cc1)NC1CC1,88.3%,88%,89.8%,92.6%,75%,99.4%,94%,97.7%,89.3%,111%,112%,47.5%,101%,88.2%,108%,101%,99.9%,86.1%,94.2%
COc1ccc(C(=O)c2cc(C)c(OC)c(C)c2)c(OC)c1N(C(=O)CCl)C(=O)CCl,4.71% (active),3.24% (active),45.2%,11.9%,16.1%,13.1%,-9.39% (active),24.5%,14.1%,54%,27.8%,51.7%,31.3%,39.3%,52.5%,18.2%,42%,8.61% (active),13.2%
CCOC(=O)CSc1nc2ccccc2c(=O)n1Cc1ccc(S(N)(=O)=O)cc1,100%,105%,85.8%,99.2%,97.5%,91.7%,100%,94.4%,95.9%,104%,111%,97.1%,99.5%,84.3%,98.7%,102%,91.3%,97.1%,104%
c1ccc2cc(Cn3c(-c4cccc5ccccc45)[n+](Cc4ccc5ccccc5c4)c4c5ccccc5c5ccccc5c43)ccc2c1,-60.4% (active),-49.5% (active),-66.3% (active),-82.7% (active),-91.1% (active),-46.7% (active),-98.1% (active),-74.5% (active),-84.3% (active),-61.5% (active),-72.5% (active),-77.2% (active),-82% (active),-89.2% (active),-79.8% (active),-92.6% (active),-96.7% (active),-17.4% (active),-55.3% (active)
N#C/C(=C\c1ccc(Cl)cc1)n1nnc2cc(F)c(F)cc21,2% (active),9.95% (active),15.9%,34.5%,18.1%,30.9%,8.38% (active),21%,-63.5% (active),29.6%,38.6%,59.3%,8.61% (active),-17.5% (active),16.9%,9.15% (active),18%,-8.83% (active),1.3% (active)
COc1ccc(NC(=O)c2cc(NCc3cc(O)ccc3O)ccc2O)cc1,97%,89.7%,101%,90%,91.1%,64.1%,92.6%,94.6%,94.3%,98.5%,89.3%,100%,85.8%,65.8%,118%,97.4%,107%,28.5%,65.2%
COc1cc(NC(C)CCCNC(=O)CCC(=O)NCCCNCCCCCCCCNCCCNC(=O)CCC(=O)NCCCC(C)Nc2cc(OC)cc3cccnc23)c2ncccc2c1 (centres undefined),108%,67.5%,54.2%,57.9%,35.1%,77.6%,97.1%,84.2%,35.7%,78.1%,78.4%,79.6%,42.9%,91.4%,82.6%,88.9%,95.1%,58.9%,76.4%
CCCCNC(=O)Oc1ccc(/C(=C(\C)c2ccccc2)c2ccc(OCCN3CCCCC3)cc2)cc1,9.66% (active),0.947% (active),84.6%,71.5%,50.7%,55.3%,68.9%,41.8%,62%,46.7%,72.7%,76.2%,70.7%,40.4%,85.3%,90.1%,46.9%,66.3%,53.8%
CCC(=O)Oc1ccc(/C(=C(\C)c2ccccc2)c2ccc(OCCN3CCCCC3)cc2)cc1,58.6%,8.78% (active),96.5%,85%,68.4%,72.8%,82.5%,88.5%,81%,71.2%,92.1%,87.1%,79.7%,64.3%,84.2%,102%,87.8%,84.9%,60.8%
CC(=O)N1N=C(c2ccc(-n3ccc(C(F)(F)F)n3)c(F)c2)CC1c1ccc[nH]1 (centres undefined),98.8%,102%,103%,100%,99.3%,96.7%,97.7%,90.7%,98.1%,105%,94%,102%,102%,92.7%,108%,109%,95.4%,93.7%,85.6%
CCOC(=O)[C@@H]1CCCN(S(=O)(=O)c2ccc(S(=O)(=O)N(CC)CC)c(F)c2)C1,84.4%,83%,90.9%,69.2%,82.2%,84%,18.8%,59.4%,62.2%,93.4%,62.6%,46.9%,85.4%,69%,81.4%,75%,64.1%,85.1%,79.4%

# Reference: PubChem BioAssay (NCI)
